Assay results from PubChem BioAssay (NCI).
This is part of a sample that, as a whole, favours compounds with a hit. Of some 79,000 tested, about 15% had one in any assay. Unmarked numbers belong to inactive results. Calls of active or inactive are those of the source. Cut-off read from the data, not from the text of the source: active = growth inhibition above about 70%; inactive = the rest.

Assay: NCI Yeast Anticancer Drug Screen. Data for the cln2 rad14 strain (AID 165);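 note: 0% = growth equal to vehicle treated cultures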
Conditions: S. cerevisiae cln2 rad14 strain, at 50.0 µM (retest, dose inferred, filed as 5.0), active compounds read high
In short: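 Compounds are applied to the cln2 rad14 yeast strain, and growth is then compared with that of vehicle-treated cultures to give inhibition.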

Row | SMILES | growth inhibition
1 | CCOP(=O)(OCC)C(Cc1ccccc1)N=C(c1ccccc1)c1ccccc1 (stereo not drawn) | -1%
2 | CCc1ncnc2cc(OCC3CO3)c(OC)cc12 (stereo not drawn) | 79% (active)
3 | CCOC(=O)[C@H]1Nc2ccccc2C2c3ccccc3CC21 (stereo partly drawn) | 73% (active)
4 | O=CNc1ccc2c(c1)C(=O)c1ccccc1-2 | -5%
5 | CCOc1ccc2c(c1)c(CC(=O)O)cn2C | -21%
6 | OC1CSCCCSCCSCCCSC1 | 25%
7 | N#Cc1c(N)[nH]c2ccc(Sc3ccccc3)cc12 | 14%
8 | Cc1ccc(-c2ccc(Nc3c4ccccc4nc4ccccc34)cc2)cn1 | 70% (active)
9 | c1ccc2c(c1)NC(NC1Nc3ccccc3N1)N2 | 32%
10 | OC(COc1cccc2ccccc12)CN1CCOCC1 (stereo not drawn) | 59%
11 | CCC/C(Cl)=N\OC(=O)Nc1ccc(Br)cc1 | 99% (active)
12 | COc1ccc(/C=C2\SC(=S)N(/C=C/c3nc4ccccc4[nH]c3=O)C2=O)cc1OC | 26%
13 | O=C(NNc1ccnc2cc(Cl)ccc12)/C(=C\c1ccccc1Cl)NC(=O)c1ccccc1 | 22%
14 | CSC1=NNC(SC)=NN1 | 99% (active)
15 | Cc1c(C2=C(Br)C(=O)N(C)C2=O)c(=O)n(C)c(=O)n1C | -14%
16 | NCCNc1ccc(NCCN)c2c1C(=O)c1c(O)ccc(O)c1C2=O | 77% (active)
17 | Cn1c(=O)c(-c2ccccc2)c(N=[N+]=[N-])c2ccccc21 | 89% (active)
18 | CCCCCCCCCCCCCCCCCCOCC(O)COP(=O)(O)OCC1OC(n2cc(F)c(=O)[nH]c2=O)CC1O (stereo not drawn) | 96% (active)
19 | CCS(=O)(=O)c1ccc(/C=C/C=N/NC(=S)NCC(C)C)cc1 | 9%
20 | CCC(=O)Oc1c(Cl)cc(Cl)c2ccccc12 | 18%

Row | SMILES | growth inhibition
21 | COc1cc2c3c(cccc3c1)C(=O)N(CCN(C)C)C2=O | 3%
22 | CN(C)c1ccc(C(C#N)=C(C#N)C#N)cc1 | 6%
23 | O=C(CCCN1CCC2(CC1)CC(=O)N(N1CCCCCC1)C2=O)c1ccc(F)cc1 | 82% (active)
24 | O=C1C2C(C(=O)N1c1ccc(OCc3ccccc3)cc1)C1c3ccccc3C2C2CCCCN21 (stereo not drawn) | -15%
25 | CCN(CC)CCC(=O)c1ccc(Oc2ccc(F)cc2)cc1 | 3%
26 | O=Nc1c(NO)ccc2nn(-c3ccccc3)nc12 | 99% (active)
27 | CC(=O)SCCC[Si](C)(C)CCCSC(C)=O | 54%
28 | O=C(O)C1CCCCC1c1c2ccc(=O)c(O)c-2oc2c(O)c(O)ccc12 (stereo not drawn) | 74% (active)
29 | Cc1ccc(NN(NC(=O)OC(C)C)C(=O)OC(C)C)cc1 | 27%
30 | O=C1c2ccccc2C(=O)c2cc(CBr)ccc21 | 76% (active)
31 | Cc1c(C(Cc2ccccc2N(C)C(=O)/C=C\C(=O)O)c2c[nH]c3ccccc23)c2ccccc2n1C (stereo not drawn) | 38%
32 | CC(C)/C(Cl)=N\OC(=O)Nc1ccc(F)cc1 | 29%
33 | O=C1OC(=O)C2CCCC3CCCC1C32 (stereo not drawn) | 98% (active)
34 | CCOC(=O)C(NC(=O)c1ccccc1)(N1CCN(c2cc3c(cc2F)c(=O)c(C(=O)O)cn3C2CC2)CC1)C(F)(F)F (stereo not drawn) | -13%
35 | COc1ccc(NC(=S)N/N=C(\c2ccccc2)c2ccccn2)cc1 | 88% (active)
36 | C=CCC1=C(C)C(OC(=O)/C=C/c2ccccc2)CC1=O (stereo not drawn) | 36%
37 | NNc1c(F)c(F)cc(F)c1F | 42%
38 | COP(=O)(OC)/C(=C\C1=CN(C(c2ccccc2)(c2ccccc2)c2ccccc2)CN1)NC=O | 7%
39 | COC(=O)c1cc(-c2ccc(C)cc2)[nH]c(=O)c1C#N | 43%

Same assay, conditions: S. cerevisiae cln2 rad14 strain, at 50.0 µM, active compounds read high

Row | SMILES | growth inhibition
40 | CCOP(=O)(OCC)C(Cc1ccccc1)N=C(c1ccccc1)c1ccccc1 (stereo not drawn) | 97.8% (active)
41 | CCc1ncnc2cc(OCC3CO3)c(OC)cc12 (stereo not drawn) | 79.1% (active)
42 | CCOC(=O)[C@H]1Nc2ccccc2C2c3ccccc3CC21 (stereo partly drawn) | 90.9% (active)
43 | O=CNc1ccc2c(c1)C(=O)c1ccccc1-2 | 26.8%
44 | CCOc1ccc2c(c1)c(CC(=O)O)cn2C | 18.8%
45 | OC1CSCCCSCCSCCCSC1 | 10.7%
46 | N#Cc1c(N)[nH]c2ccc(Sc3ccccc3)cc12 | -0.8%
47 | Cc1ccc(-c2ccc(Nc3c4ccccc4nc4ccccc34)cc2)cn1 | 58.6%
48 | c1ccc2c(c1)NC(NC1Nc3ccccc3N1)N2 | -21.1%
49 | OC(COc1cccc2ccccc12)CN1CCOCC1 (stereo not drawn) | 73.5% (active)
50 | CCC/C(Cl)=N\OC(=O)Nc1ccc(Br)cc1 | 89.8% (active)
51 | COc1ccc(/C=C2\SC(=S)N(/C=C/c3nc4ccccc4[nH]c3=O)C2=O)cc1OC | 32.5%
52 | O=C(NNc1ccnc2cc(Cl)ccc12)/C(=C\c1ccccc1Cl)NC(=O)c1ccccc1 | 55.4%
53 | CSC1=NNC(SC)=NN1 | 30.9%
54 | Cc1c(C2=C(Br)C(=O)N(C)C2=O)c(=O)n(C)c(=O)n1C | 3.95%
55 | NCCNc1ccc(NCCN)c2c1C(=O)c1c(O)ccc(O)c1C2=O | 64.5%
56 | Cn1c(=O)c(-c2ccccc2)c(N=[N+]=[N-])c2ccccc21 | 86% (active)
57 | CCCCCCCCCCCCCCCCCCOCC(O)COP(=O)(O)OCC1OC(n2cc(F)c(=O)[nH]c2=O)CC1O (stereo not drawn) | 89.8% (active)
58 | CCS(=O)(=O)c1ccc(/C=C/C=N/NC(=S)NCC(C)C)cc1 | -67.3%
59 | CCC(=O)Oc1c(Cl)cc(Cl)c2ccccc12 | 15.2%

Row | SMILES | growth inhibition
60 | COc1cc2c3c(cccc3c1)C(=O)N(CCN(C)C)C2=O | -5.5%
61 | CN(C)c1ccc(C(C#N)=C(C#N)C#N)cc1 | 59.5%
62 | O=C(CCCN1CCC2(CC1)CC(=O)N(N1CCCCCC1)C2=O)c1ccc(F)cc1 | 72% (active)
63 | O=C1C2C(C(=O)N1c1ccc(OCc3ccccc3)cc1)C1c3ccccc3C2C2CCCCN21 (stereo not drawn) | 4.85%
64 | CCN(CC)CCC(=O)c1ccc(Oc2ccc(F)cc2)cc1 | 32.9%
65 | O=Nc1c(NO)ccc2nn(-c3ccccc3)nc12 | 89.1% (active)
66 | CC(=O)SCCC[Si](C)(C)CCCSC(C)=O | 39%
67 | O=C(O)C1CCCCC1c1c2ccc(=O)c(O)c-2oc2c(O)c(O)ccc12 (stereo not drawn) | 56.2%
68 | Cc1ccc(NN(NC(=O)OC(C)C)C(=O)OC(C)C)cc1 | 28.6%
69 | O=C1c2ccccc2C(=O)c2cc(CBr)ccc21 | 57.5%
70 | Cc1c(C(Cc2ccccc2N(C)C(=O)/C=C\C(=O)O)c2c[nH]c3ccccc23)c2ccccc2n1C (stereo not drawn) | 88.1% (active)
71 | CC(C)/C(Cl)=N\OC(=O)Nc1ccc(F)cc1 | 38.8%
72 | O=C1OC(=O)C2CCCC3CCCC1C32 (stereo not drawn) | 20.8%
73 | CCOC(=O)C(NC(=O)c1ccccc1)(N1CCN(c2cc3c(cc2F)c(=O)c(C(=O)O)cn3C2CC2)CC1)C(F)(F)F (stereo not drawn) | 18.5%
74 | COc1ccc(NC(=S)N/N=C(\c2ccccc2)c2ccccn2)cc1 | 79.2% (active)
75 | C=CCC1=C(C)C(OC(=O)/C=C/c2ccccc2)CC1=O (stereo not drawn) | 33.5%
76 | NNc1c(F)c(F)cc(F)c1F | 46.9%
77 | COP(=O)(OC)/C(=C\C1=CN(C(c2ccccc2)(c2ccccc2)c2ccccc2)CN1)NC=O | 95.2% (active)
78 | COC(=O)c1cc(-c2ccc(C)cc2)[nH]c(=O)c1C#N | 66%
